What all share (assay): DAPPL (digital affinity profiling via proximity ligation, sequencing); 10 mM Tris-HCl pH 7.5, 50 mM NaCl, 1 mM DTT, 4% glycerol, room temperature, 30 min; GST-TFs on glutathione beads, 16-mer random dsDNA library, 0.1% formaldehyde crosslink after washing; high values mean tight binding
For one experiment, the target named is T1, FEV (Homo sapiens, UniProt Q99581 1-238).
T1 sequence: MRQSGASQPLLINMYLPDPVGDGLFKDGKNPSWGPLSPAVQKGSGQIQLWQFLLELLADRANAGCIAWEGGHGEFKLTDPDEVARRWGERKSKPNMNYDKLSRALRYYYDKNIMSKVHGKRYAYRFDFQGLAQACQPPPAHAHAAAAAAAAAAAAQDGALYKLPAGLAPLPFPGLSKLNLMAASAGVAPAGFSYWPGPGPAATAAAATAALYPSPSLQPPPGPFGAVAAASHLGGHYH
The note with it: protein: recombinant; tags: N-terminal GST; dsDNA, one strand shown. In short, it runs like this:
(§1)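 Binding signal is each hexamer's read frequency for a factor divided by its frequency in the tag-only sample. The factors were GST-fused human transcription factors from yeast, captured on glutathione beads, DNA-barcoded and pooled with that sample. Pools were incubated with 200 nmole of a random double-stranded 16-mer DNA library in Tris/NaCl/DTT/glycerol buffer at room temperature for 30 min, then washed, crosslinked with 0.1% formaldehyde, proximity-ligated with BsaI/T4 ligase (1 h, 37 °C), PCR-amplified and sequenced on an Illumina NextSeq500.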

The target of another experiment is ETV5 (Homo sapiens, UniProt P41161 1-510). The note with it: protein: recombinant; tags: N-terminal GST; dsDNA, one strand shown. In short, it runs like this: as §1
The next experiment concerns the target HSF1 (Homo sapiens, UniProt Q00613 1-529). The note with it: protein: recombinant; tags: N-terminal GST; chain copies: 3; dsDNA, one strand shown. The method in brief:
as §1

A further experiment addresses T2, SPIC (Homo sapiens, UniProt Q8N5J4 1-248).
T2 sequence: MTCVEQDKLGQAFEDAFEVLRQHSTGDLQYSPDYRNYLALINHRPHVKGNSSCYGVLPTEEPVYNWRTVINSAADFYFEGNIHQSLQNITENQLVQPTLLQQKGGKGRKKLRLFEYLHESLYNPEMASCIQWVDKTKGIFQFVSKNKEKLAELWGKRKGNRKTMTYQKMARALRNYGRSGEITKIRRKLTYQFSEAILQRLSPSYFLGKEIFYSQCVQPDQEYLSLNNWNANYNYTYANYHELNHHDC
The following applies: protein: recombinant; tags: N-terminal GST; dsDNA, one strand shown. The method in brief:
as §1

The target in another experiment is ELF4 (Homo sapiens, UniProt Q99607 1-663). The following applies: protein: recombinant; tags: N-terminal GST; dsDNA, one strand shown. In short, it runs like this: as §1
The target in the next experiment is T3, ELK4 (Homo sapiens, UniProt P28324-2 1-405).
T3 sequence: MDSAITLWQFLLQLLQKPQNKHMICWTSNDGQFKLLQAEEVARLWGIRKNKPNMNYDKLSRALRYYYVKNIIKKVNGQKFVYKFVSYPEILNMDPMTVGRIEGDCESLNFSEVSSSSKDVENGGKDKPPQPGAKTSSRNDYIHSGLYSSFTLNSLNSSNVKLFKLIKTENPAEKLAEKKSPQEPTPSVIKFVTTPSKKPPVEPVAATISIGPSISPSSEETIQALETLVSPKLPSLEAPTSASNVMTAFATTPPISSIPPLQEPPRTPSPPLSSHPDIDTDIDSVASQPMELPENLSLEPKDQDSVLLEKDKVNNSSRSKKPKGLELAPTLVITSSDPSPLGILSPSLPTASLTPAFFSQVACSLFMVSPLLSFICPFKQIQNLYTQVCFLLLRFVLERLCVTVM
The note with it: protein: recombinant; tags: N-terminal GST; dsDNA, one strand shown. The method in brief:
as §1

A further experiment concerns the target T4, ETV2 (Homo sapiens, UniProt O00321 1-342).
T4 sequence: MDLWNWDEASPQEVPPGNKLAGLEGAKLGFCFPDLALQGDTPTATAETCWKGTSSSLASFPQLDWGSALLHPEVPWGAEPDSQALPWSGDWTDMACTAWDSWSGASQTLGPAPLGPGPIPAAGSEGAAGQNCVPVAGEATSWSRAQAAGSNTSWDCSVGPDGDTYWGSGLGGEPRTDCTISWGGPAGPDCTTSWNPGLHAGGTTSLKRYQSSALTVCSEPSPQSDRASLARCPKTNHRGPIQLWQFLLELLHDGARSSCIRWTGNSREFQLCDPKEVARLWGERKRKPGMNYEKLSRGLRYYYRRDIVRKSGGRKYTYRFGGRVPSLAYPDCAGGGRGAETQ
The following applies: protein: recombinant; tags: N-terminal GST; dsDNA, one strand shown. The method in brief:
as §1

The next experiment addresses T5, ELF3 (Homo sapiens, UniProt P78545 1-371).
T5 sequence: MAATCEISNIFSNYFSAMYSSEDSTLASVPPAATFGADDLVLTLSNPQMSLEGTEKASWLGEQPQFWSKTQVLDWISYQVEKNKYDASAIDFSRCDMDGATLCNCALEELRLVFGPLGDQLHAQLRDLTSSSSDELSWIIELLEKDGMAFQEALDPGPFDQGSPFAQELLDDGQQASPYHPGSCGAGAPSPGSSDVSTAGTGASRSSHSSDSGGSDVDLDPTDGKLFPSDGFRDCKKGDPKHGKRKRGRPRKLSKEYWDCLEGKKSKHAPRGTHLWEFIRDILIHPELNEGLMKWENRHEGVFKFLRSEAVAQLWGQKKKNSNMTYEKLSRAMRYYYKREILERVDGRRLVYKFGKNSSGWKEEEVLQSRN
The following applies: protein: recombinant; tags: N-terminal GST; dsDNA, one strand shown. The method in brief:
as §1

The next experiment has as its target CRX (Homo sapiens, UniProt O43186 1-299). The following applies: protein: recombinant; tags: N-terminal GST; dsDNA, one strand shown. In short, it runs like this: as §1
Another experiment deals with ETV1 (Homo sapiens, UniProt P50549 1-477). The note with it: protein: recombinant; tags: N-terminal GST; dsDNA, one strand shown. The method in brief:
as §1

The next experiment addresses T6, ERF (Homo sapiens, UniProt P50548 1-548).
T6 sequence: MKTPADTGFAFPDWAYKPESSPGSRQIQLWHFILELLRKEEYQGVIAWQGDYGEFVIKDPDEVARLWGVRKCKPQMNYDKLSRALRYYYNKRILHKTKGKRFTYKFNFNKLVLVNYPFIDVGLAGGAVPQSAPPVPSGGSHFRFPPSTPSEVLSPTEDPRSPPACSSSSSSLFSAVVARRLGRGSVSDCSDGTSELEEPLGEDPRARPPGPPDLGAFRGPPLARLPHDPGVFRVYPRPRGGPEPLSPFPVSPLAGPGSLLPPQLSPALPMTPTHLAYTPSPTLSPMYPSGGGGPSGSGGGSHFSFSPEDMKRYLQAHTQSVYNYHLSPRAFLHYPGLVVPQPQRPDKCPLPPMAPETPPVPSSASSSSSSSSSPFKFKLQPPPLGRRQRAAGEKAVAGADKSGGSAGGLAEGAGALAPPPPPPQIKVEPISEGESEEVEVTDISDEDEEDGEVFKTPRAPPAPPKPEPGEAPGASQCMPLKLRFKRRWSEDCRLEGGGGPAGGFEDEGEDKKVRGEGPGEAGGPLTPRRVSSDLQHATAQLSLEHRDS
The note with it: protein: recombinant; tags: N-terminal GST; dsDNA, one strand shown. The method in brief: as §1

In another experiment the target is T7, ETV3L (Homo sapiens, UniProt Q6ZN32 1-361).
T7 sequence: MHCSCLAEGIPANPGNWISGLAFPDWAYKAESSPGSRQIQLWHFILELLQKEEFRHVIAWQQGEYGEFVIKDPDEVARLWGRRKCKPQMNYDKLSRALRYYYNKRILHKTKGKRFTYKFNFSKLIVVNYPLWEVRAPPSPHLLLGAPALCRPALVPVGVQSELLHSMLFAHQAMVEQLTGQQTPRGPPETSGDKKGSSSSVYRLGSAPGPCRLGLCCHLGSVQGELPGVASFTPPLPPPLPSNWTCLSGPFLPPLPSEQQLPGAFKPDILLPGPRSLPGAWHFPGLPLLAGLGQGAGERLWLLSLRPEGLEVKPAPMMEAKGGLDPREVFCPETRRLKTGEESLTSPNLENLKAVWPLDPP
The following applies: protein: recombinant; tags: N-terminal GST; dsDNA, one strand shown. The method in brief:
as §1

The next experiment concerns the target T8, ETS2 (Homo sapiens, UniProt P15036 1-469).
T8 sequence: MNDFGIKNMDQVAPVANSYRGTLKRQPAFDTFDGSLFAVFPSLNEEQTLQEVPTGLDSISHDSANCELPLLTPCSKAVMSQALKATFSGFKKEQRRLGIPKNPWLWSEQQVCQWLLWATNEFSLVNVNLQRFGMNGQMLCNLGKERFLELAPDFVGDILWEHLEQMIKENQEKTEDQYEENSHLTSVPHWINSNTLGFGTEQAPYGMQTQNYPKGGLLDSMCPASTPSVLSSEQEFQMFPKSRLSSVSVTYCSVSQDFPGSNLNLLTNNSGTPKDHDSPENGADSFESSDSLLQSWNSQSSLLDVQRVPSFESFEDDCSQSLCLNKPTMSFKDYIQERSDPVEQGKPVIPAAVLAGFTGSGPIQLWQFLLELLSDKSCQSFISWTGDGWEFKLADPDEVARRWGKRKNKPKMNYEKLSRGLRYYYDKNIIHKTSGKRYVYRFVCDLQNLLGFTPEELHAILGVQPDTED
The following applies: protein: recombinant; tags: N-terminal GST; dsDNA, one strand shown. The method in brief:
as §1

The next experiment concerns the target T9, SPDEF (Homo sapiens, UniProt O95238 1-335).
T9 sequence: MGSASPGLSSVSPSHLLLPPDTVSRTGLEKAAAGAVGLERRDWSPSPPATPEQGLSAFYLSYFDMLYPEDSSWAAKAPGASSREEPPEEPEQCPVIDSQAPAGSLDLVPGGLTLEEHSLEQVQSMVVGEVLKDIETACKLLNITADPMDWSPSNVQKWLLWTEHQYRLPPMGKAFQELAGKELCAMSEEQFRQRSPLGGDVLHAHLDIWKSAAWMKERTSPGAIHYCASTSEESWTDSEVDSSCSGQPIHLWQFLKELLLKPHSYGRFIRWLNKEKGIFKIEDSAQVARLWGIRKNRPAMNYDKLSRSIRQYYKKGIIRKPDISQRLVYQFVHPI
The following applies: protein: recombinant; tags: N-terminal GST; dsDNA, one strand shown. In short, it runs like this:
as §1

A further experiment deals with T10, ETV7 (Homo sapiens, UniProt Q9Y603 1-341).
T10 sequence: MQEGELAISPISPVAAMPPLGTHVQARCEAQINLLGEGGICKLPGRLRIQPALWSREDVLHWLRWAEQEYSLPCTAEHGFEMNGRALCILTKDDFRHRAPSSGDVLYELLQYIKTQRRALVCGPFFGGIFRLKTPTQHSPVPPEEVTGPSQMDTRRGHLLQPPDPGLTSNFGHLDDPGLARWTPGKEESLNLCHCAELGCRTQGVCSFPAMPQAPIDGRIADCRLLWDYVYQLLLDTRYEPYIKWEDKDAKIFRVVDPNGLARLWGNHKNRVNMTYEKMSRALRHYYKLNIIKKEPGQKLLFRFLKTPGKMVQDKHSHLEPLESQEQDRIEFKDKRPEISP
The following applies: protein: recombinant; tags: N-terminal GST; dsDNA, one strand shown. The method in brief:
as §1

The target in a further experiment is T11, ELF5 (Homo sapiens, UniProt Q9UKW6-2 1-255).
T11 sequence: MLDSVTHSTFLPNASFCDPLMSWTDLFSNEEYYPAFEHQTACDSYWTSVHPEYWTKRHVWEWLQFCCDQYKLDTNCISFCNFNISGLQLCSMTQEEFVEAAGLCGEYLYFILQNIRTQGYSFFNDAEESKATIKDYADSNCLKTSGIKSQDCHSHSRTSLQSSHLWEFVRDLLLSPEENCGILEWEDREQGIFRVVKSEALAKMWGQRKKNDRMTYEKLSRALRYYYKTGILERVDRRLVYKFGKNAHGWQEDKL
The following applies: protein: recombinant; tags: N-terminal GST; dsDNA, one strand shown. The method in brief: as §1

A further experiment addresses T12, ETV3 (Homo sapiens, UniProt P41162-2 1-143).
T12 sequence: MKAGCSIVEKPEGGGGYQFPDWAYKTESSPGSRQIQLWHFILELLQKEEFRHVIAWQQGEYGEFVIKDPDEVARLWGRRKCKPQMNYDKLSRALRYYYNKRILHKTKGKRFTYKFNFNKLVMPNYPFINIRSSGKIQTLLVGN
The note with it: protein: recombinant; tags: N-terminal GST; dsDNA, one strand shown. In short, it runs like this:
as §1

For a further experiment, the target named is ETV6 (Homo sapiens, UniProt P41212 1-452). The note with it: protein: recombinant; tags: N-terminal GST; dsDNA, one strand shown. The method in brief:
as §1

Chain of ELF4 (Q99607 whole entry): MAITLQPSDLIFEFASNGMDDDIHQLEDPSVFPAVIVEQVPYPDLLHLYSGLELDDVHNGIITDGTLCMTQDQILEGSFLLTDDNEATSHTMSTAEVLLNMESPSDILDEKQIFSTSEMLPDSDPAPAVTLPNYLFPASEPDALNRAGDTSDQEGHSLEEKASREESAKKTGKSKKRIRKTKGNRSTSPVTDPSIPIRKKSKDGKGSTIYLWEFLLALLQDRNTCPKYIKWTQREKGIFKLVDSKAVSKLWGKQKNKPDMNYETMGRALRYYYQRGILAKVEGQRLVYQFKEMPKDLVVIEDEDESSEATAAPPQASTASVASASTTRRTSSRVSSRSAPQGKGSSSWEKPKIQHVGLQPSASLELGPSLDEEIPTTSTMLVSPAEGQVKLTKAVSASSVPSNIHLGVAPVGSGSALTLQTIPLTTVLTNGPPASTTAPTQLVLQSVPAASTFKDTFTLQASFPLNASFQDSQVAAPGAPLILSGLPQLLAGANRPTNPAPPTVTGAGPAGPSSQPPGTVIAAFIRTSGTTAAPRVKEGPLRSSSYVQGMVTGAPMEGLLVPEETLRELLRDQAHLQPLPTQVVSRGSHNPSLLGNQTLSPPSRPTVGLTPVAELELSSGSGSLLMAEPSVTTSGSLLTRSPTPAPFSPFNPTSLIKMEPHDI
Chain of HSF1 (Q00613 whole entry): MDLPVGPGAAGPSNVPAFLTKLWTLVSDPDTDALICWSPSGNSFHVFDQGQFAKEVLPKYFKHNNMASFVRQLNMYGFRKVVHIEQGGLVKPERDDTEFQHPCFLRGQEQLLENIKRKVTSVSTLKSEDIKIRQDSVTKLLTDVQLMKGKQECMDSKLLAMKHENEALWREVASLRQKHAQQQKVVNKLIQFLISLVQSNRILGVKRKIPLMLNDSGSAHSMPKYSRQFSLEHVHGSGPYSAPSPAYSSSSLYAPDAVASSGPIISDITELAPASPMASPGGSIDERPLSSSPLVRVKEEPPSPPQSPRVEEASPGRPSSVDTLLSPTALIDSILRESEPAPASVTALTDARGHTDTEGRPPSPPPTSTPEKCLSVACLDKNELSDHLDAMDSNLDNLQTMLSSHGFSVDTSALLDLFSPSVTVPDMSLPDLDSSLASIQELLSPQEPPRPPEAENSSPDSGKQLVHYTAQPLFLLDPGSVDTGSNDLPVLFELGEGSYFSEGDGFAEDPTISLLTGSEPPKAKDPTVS
Chain of ETV6 (P41212 whole entry): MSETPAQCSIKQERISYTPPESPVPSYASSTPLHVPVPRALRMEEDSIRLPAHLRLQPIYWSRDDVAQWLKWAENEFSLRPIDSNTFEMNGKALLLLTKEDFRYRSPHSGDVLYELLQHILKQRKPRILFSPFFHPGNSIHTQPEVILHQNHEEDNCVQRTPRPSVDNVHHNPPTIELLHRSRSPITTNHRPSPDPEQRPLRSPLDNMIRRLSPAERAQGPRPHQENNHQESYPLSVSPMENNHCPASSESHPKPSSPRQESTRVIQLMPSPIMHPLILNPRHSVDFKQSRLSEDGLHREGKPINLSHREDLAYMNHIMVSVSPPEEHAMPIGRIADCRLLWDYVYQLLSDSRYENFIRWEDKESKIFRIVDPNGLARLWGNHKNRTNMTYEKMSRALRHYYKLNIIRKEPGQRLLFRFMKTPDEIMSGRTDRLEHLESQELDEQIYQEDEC
Chain of ETV1 (P50549 whole entry): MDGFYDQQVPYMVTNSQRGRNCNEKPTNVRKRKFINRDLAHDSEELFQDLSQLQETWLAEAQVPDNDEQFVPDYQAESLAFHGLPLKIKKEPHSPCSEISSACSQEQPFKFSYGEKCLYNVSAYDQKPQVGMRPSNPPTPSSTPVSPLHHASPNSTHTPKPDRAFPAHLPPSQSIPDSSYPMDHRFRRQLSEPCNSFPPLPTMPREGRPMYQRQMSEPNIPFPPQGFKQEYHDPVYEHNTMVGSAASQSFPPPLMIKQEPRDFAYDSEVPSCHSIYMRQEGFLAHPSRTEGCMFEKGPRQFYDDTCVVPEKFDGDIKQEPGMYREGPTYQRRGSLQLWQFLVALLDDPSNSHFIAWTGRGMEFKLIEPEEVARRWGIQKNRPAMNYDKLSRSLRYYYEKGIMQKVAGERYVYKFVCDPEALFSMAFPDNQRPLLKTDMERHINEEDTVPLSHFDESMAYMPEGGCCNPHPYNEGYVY
Chain of ETV5 (P41161 whole entry): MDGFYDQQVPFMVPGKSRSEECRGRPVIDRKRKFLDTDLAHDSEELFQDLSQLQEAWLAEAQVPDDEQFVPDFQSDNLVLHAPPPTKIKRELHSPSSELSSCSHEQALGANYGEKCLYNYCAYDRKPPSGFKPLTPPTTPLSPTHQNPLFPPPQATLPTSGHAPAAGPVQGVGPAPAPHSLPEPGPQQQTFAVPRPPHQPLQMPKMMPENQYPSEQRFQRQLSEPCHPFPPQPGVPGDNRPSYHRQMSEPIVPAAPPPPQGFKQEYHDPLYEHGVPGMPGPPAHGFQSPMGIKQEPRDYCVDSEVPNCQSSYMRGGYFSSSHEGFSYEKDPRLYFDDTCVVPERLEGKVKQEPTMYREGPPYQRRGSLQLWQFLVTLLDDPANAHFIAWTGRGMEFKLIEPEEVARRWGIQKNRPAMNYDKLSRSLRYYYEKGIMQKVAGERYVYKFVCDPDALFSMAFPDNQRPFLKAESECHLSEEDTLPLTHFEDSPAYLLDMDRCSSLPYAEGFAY
Chain of CRX (O43186 whole entry): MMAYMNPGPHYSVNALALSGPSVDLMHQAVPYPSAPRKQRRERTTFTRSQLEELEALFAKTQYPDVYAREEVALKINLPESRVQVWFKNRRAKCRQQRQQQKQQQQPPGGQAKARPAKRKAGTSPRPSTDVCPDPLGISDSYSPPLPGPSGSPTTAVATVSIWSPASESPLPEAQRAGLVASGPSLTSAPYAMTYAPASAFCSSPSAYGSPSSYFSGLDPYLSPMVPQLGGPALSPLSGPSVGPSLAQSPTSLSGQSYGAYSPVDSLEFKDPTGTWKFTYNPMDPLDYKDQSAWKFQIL

Regarding GAATTT, the binding signal with FEV is 1.19 fold enrichment (6-mer frequency, TF over GST control); with ETV5, 1.26 fold enrichment (6-mer frequency, TF over GST control); with HSF1, 1.7 fold enrichment (6-mer frequency, TF over GST control); in the experiment with SPIC it was 1.39 fold enrichment (6-mer frequency, TF over GST control); with ELF4, 1.25 fold enrichment (6-mer frequency, TF over GST control); with ELK4, 1.31 fold enrichment (6-mer frequency, TF over GST control). In addition, the binding signal with ETV2 is 1.14 fold enrichment (6-mer frequency, TF over GST control); with ELF3, 1.13 fold enrichment (6-mer frequency, TF over GST control); with CRX, 1.39 fold enrichment (6-mer frequency, TF over GST control); with ETV1, 1.24 fold enrichment (6-mer frequency, TF over GST control); with ERF, 1.27 fold enrichment (6-mer frequency, TF over GST control); in the experiment with ETV3L, 1.21 fold enrichment (6-mer frequency, TF over GST control). In addition, the binding signal with ETS2 was 1.28 fold enrichment (6-mer frequency, TF over GST control); with SPDEF, 1.23 fold enrichment (6-mer frequency, TF over GST control); with ETV7, 1.29 fold enrichment (6-mer frequency, TF over GST control); with ELF5, 1.3 fold enrichment (6-mer frequency, TF over GST control); with ETV3, 1.29 fold enrichment (6-mer frequency, TF over GST control); with ETV6, 1.2 fold enrichment (6-mer frequency, TF over GST control).
